Compounds with a hit are over-represented: about 2.9% of the library has one in this group of screens.
ZTA DNA inh = ZTA (EBV) inhibition in EBNA-1 counter-screen | P03206 | hit rate 0.15% among 320,000 | inhibition, % at 11 µM | ZTA-DNA binding, fluorescence polarization; in the data active means inhibition above about 33%
PAFAH1B3 inh = blocks human PAF acetylhydrolase 1B catalytic subunit 3 | recombinant PAFAH1B3, FP-rhodamine probe, fluorescence polarization | inhibition, % at 3.39 µM | hit rate 0.28% among 340,000 | AID 492972;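 active means inhibition above the screen-wide average of all tested compounds plus 3 SD, cut at about 25% in these data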;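 further: 0% = enzyme with DMSO only and 100% = wells lacking PAFAH1B3 protein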
Target sequence (Q15102 whole entry, looked up): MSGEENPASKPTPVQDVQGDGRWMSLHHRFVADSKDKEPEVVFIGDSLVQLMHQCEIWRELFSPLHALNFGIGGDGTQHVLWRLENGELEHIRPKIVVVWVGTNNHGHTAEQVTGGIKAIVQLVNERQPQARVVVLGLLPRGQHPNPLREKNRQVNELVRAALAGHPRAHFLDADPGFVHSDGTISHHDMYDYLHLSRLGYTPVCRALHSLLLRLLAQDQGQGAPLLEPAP
PAFAH1B2 inh = PAFAH1B2 (human) inhibition | P68402 | recombinant PAFAH1B2, FP-rhodamine activity probe, fluorescence polarization | inhibition, % at 3.39 µM | hit rate 1.2% among 340,000 | AID 492953;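 active means inhibition above the mean of all tested compounds plus 3 SD, cut at about 24% in these data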;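 further: 0% = enzyme with DMSO and 100% = wells lacking PAFAH1B2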
EBNA-1 inhibitor = blocks EBNA-1 binding to DNA; EBNA-1 DNA binding, fluorescence polarization; inhibition, % at 14.8 µM; hit rate 0.34% among 300,000; AID 1950; in the data active means inhibition above about 28%
PAFAH2 inh = PAFAH2 (human) inhibition; AID 492956; recombinant PAFAH2, FP-rhodamine activity probe, fluorescence polarization; hit rate 0.99% among 340,000; inhibition, % at 3.39 µM; Q99487;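 active means inhibition above the mean over all tested compounds plus 3 SD, cut at about 30% in these data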;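 further: inhibitors block probe labeling of enzyme so polarization drops; 0% = enzyme with DMSO and 100% = wells lacking PAFAH2 protein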
pPAFAH inh = inhibitors of human plasma PAF acetylhydrolase (pPAFAH) | inhibition, % at 3.39 µM | hit rate 1.5% among 330,000 | recombinant pPAFAH, FP-rhodamine probe fluorescence polarization | Q13093;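 active means inhibition above the mean inhibition across the screen plus 3 SD, cut at about 25% in these data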;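 further: inhibitors block binding of the rhodamine activity-based probe so polarization drops; 0% = enzyme with DMSO and 100% = wells lacking pPAFAH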
* hit, by the source's call; . = no result given; + = active, no number.

SMILES | ZTA DNA inh | PAFAH1B3 inh | PAFAH1B2 inh | EBNA-1 inhibitor | PAFAH2 inh | pPAFAH inh
Cc1c(CN(C)C)c2c(n1C)C(=O)c1ccc(Br)cc1-2 | 6 | 17 | -4 | -19 | 6 | 5
COc1ccc(-c2c3c(=O)n(C)c(=O)n(C)c3cn2C2CCCCC2)cc1 | 7 | 10 | 5 | 1 | 9 | 25*
CCN(CC)c1ccc2nc3ccccc3[n+](CC)c2c1 | + | -2 | 3 | 174* | -5 | 10
O=C(NN=Cc1cc([N+](=O)[O-])ccc1O)c1cccc2ccccc12 | . | 11 | 6 | . | 25 | .
O=C(CSc1ccc(S(=O)(=O)N2CCCC2)cn1)Nc1ccc([N+](=O)[O-])cc1C(F)(F)F | . | -5 | 27* | . | -2 | .
COc1cccc(C(=O)NNC(=O)c2ccc(NS(=O)(=O)c3cccs3)cc2)c1OC | -13 | 2 | 2 | -7 | 4 | 26*
COC(=O)c1c(NC(=O)COC(=O)CCNS(=O)(=O)c2ccccc2)sc(C)c1C | 15 | 2 | 3 | 0 | 9 | 26*
Cc1nnc(SCc2ccc(Cl)cc2Cl)[nH]c1=O | 12 | 6 | 27* | 10 | 12 | 21
CCOC(=O)c1cccc(OS(=O)(=O)Cc2ccccc2)c1 | -7 | . | . | 1 | . | 13
Cc1cc(F)c(F)c(C(=O)N2CCC(C)CC2)c1Cl | 0 | 4 | 0 | 1 | 1 | 6
CCOC(=O)N1CCC(NS(=O)(=O)c2cc(C(=O)OC)n(C)c2)CC1 | 5 | -1 | 5 | -4 | 8 | 1
CN1/C(=C\C=Nc2ccc3ccccc3c2)C(C)(C)c2ccccc21 | 8 | 1 | 6 | -11 | 8 | 6
CCOC(=O)/C=C/C(=O)OCC(=O)Nc1ccc(Cl)cc1Cl | -1 | 3 | -1 | 15 | 2 | -2
C/C(=N\NC(=S)NC1CCCCC1)c1cccc(C(F)(F)F)c1 | 2 | 12 | -2 | -5 | 3 | 9
O=C(C1CCCN1C(=O)c1cccs1)N1CCN(S(=O)(=O)c2ccc(F)cc2)CC1 (configuration not stated) | 0 | 11 | 29* | . | -3 | 2
O=C(c1cc(COc2ccc(F)cc2Cl)on1)N1CCN(C2CCCC2)CC1 | -3 | 4 | 1 | 13 | -7 | 26*
Nc1c(C(=O)Nc2ccccc2)sc2nc(-c3cccnc3)ccc12 | 5 | . | . | -11 | . | -2
CCc1cc(-c2n[nH]c(C)c2Oc2ccc(C(C)C)cc2)c(O)cc1O | 1 | 13 | 5 | -9 | 7 | 31*
COC(=O)C1=C(Nc2cc(Cl)cc(Cl)c2)CSC1 | 2 | -3 | 2 | -7 | 2 | 3
O=C(CSc1nnc(-c2ccc(F)cc2)c2ccccc12)NCC1CCCO1 (configuration not stated) | 9 | -1 | -5 | 2 | 0 | 7
N/C(=N\OC(=O)CCC1CCCC1)c1ccccc1 | -4 | 7 | 6 | 2 | 5 | 6
CCC(C)N(C(=O)COC(=O)c1ccccc1SCC(=O)N1CCCC1)C1CCS(=O)(=O)C1 (configuration not stated) | -1 | -2 | 2 | 6 | 0 | 2
O=C1C2CCCN2C(=O)N1CCCN1CCN(c2ccc([N+](=O)[O-])cc2)CC1 (configuration not stated) | -15 | 4 | 0 | -10 | -4 | 29*
Nn1c(SCC(=O)Nc2ccccc2F)nnc1C1CCCCC1 | -10 | 8 | 2 | -10 | 4 | 2
O=[N+]([O-])c1ccc(O)c(/C=N/NC(=S)Nc2ccc(Cl)cc2Cl)c1 | -15 | 23 | 42* | 2 | 45* | 18
CCOc1cc(-c2nn3cnnc3s2)cc(OCC)c1OCC | 12 | 1 | -4 | 1 | -9 | 28*
Cc1onc(-c2ccccc2)c1C(=O)N(CC(C)C)c1c(N)n(CC(C)C)c(=O)[nH]c1=O | 20 | 4 | 3 | . | -1 | 0
N#CC(=C1C=CC(=NO)C(Cl)=C1)c1ccc(Cl)cc1 | . | 8 | 38* | . | 7 | .
CCOC(=O)Cc1csc(NC(=O)CSc2cc(Cl)ccc2Cl)n1 | 0 | 1 | 0 | -2 | -3 | 8
O=C(CCc1nnc(CCCc2ccccc2)o1)NCCc1ccccc1 | 4 | -1 | 24* | -8 | 1 | 1
